The source of these data is PubChem BioAssay (NCI).

Structures are written as SMILES. This is part of a sample that, as a whole, favours compounds with a hit. Of some 83,000 tested, about 20% had one in any assay.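 The test compound was applied at a single concentration to cells in 96-well plates for 48 hours, and percent growth was recorded.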 The source made the active and inactive calls. How the source made its calls: active means growth percent below 10; inactive means the rest.

The test system of the assay is MDA-MB-468 breast. Briefly: NCI-60 one-dose screen, 48 h (100 = growth as untreated, 0 = no growth, -100 = all killed). The settings on record: 10 µM unless noted.
On to `c1c2c(cc3c1OCO3)Cc1cc3c(cc1Cc1cc4c(cc1C2)OCO4)OCO3`, for which the growth is 106% (inactive).

In the case of `O=C(NCc1ccco1)C1CN(c2ccc(Cl)cc2)N(c2ccc(Cl)cc2)C1=O` (stereo unspecified), the growth is 42.4% (inactive).

Take `CCOc1nc(-c2ccccc2)cc2c(O)c(C(=O)N/N=C/c3ccc(O)cc3O)[nH]c(=O)c12`: the growth is 29.9% (inactive).

As for `COc1ccc(C(=O)c2sc3nc(C)cc(C)c3c2N)cc1OC`, the growth is 88% (inactive).

As to `c1coc(CSc2ncnc3nc[nH]c23)c1`, the growth was 96% (inactive).

Consider `COc1ccc(C2=C(Br)C(=O)c3nc(C)ccc3C2=O)cc1`, for which the growth is 87.1% (inactive).

Take `O=C(Nn1c2c(sc1=Nc1ccccc1)C(=O)c1ccccc1C2=O)c1cc2ccc1CCc1ccc(cc1)CC2`: the growth was 105% (inactive).

For the compound `FC(F)(F)c1nn[nH]n1`, the growth was 99% (inactive).

As to `Cc1ccc(-n2c(=S)[nH]c3sc4c(c3c2=O)CCC(=O)C4)cc1`, the growth was 51.1% (inactive).

As for `Clc1ccc(N2N=C(c3cccc(Nc4ccncc4)c3)CC2c2ccc(Br)cc2)cc1` (stereo unspecified), the growth was -27.1% (active).

In the case of `CC(C)CCC[C@@H](C)[C@H]1CC[C@H]2[C@@H]3CC=C4N(c5ccccc5)C(=O)CC[C@]4(C)[C@H]3CC[C@]12C`, the growth is 96.4% (inactive).

For `COC(=O)[C@]1(C)CCC[C@]2(C)[C@H]3C[C@H]4C(C(C)C)=C[C@]3(CC[C@H]21)[C@H]1[C@@H]4[C@@H](OCCC#N)CC[C@@H]1OCCC#N`, the growth was -6.32% (active).

For `Cc1ccc(Cl)cc1NC(=O)c1cc2ccccc2cc1O`, the growth is -58.7% (active).

Take `COc1cccc(CCC2C(=O)CCCC2=O)c1`: the growth was 115% (inactive).

As for `O=C(Nc1ccccc1O)c1ccc(Oc2cccc(C(=O)Nc3ccccc3O)c2)cc1`, the growth was -27.2% (active).

In the case of `OCCNCCNC(Cc1ccc(Cl)cc1)c1ccccc1` (stereo unspecified), the growth is 86.4% (inactive).

For the compound `O=C(OCc1ccc2c(Br)cc(Br)c(O)c2n1)N1CCN(C(=O)c2cc3ccccc3[nH]2)CC1`, the growth was 21.9% (inactive).

Consider `CC[C@]1(O)C[C@@H]2CN(CCc3c([nH]c4ccccc34)[C@@](C(=O)OC)(c3cc4c(cc3OC)N(C)[C@H]3[C@@](O)(C(=O)OC)[C@H](OC(C)=O)[C@]5(CC)C=CCN6CC[C@]43[C@@H]65)C2)C1`, for which the growth is 19.8% (inactive).

For `O=C(/C=C/c1cn(-c2ccccc2)nc1-c1ccc([N+](=O)[O-])cc1)c1ccc(Cl)cc1`, the growth is 39.5% (inactive).

As to `COc1ccc(CN2c3ccccc3Sc3ccccc32)c(C(F)(F)F)c1`, the growth was 18.8% (inactive).

Regarding `O=c1c2c(=NCCN3CCCC3)cc3c(=O)n(CCCN4CCOCC4)c(=O)c4c(-c5ccc(CN6CCCC6)cc5)cc(c(O)n1CCCN1CCOCC1)c2c4-3`, the growth was -58.1% (active).

For the compound `Nc1c(C(=O)Nc2ccnc3ccccc23)sc2nc3c(cc12)CN(Cc1ccccc1)CC3`, the growth was 44% (inactive).

As to `Nc1ncc(-c2ccc(C(F)(F)F)cc2)c(NC2CCCCCC2)n1`, the growth was -3.25% (active).

`Cc1[nH]n(-c2cccc(Cl)c2)c(=O)c1/C=C1\C=c2ccccc2=CC1=O`: the growth is 34.5% (inactive).

With `N#C/C(=C\c1c(-c2ccccc2)[nH]c2ccccc12)S(=O)(=O)c1ccccc1`, the growth was 20.5% (inactive).

For `Nc1nc(-c2ccccc2)nc(N)c1N=O`, the growth was 72.4% (inactive).
